In PubChem BioAssay (NCI):
This is part of a sample that, as a whole, favours compounds with a hit. Of some 83,000 tested, about 20% had one in any assay.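 Activity criterion: percent growth below 10, measured after cells in 96-well plates were exposed to a single compound concentration for 48 hours.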 Unmarked numbers belong to inactive results. Activity calls are given as the source filed them.

Tests used:
Experiment in all cases: NCI-60 one-dose screen, 48 h (100 = growth as untreated, 0 = no growth, -100 = all killed)
Details in all cases: 10 µM unless noted
NCI-H23 lung = system: NCI-H23 lung
NCI-H226 lung = system: NCI-H226 lung
NCI-H322M lung = system: NCI-H322M lung
HOP-62 NSCLC = system: HOP-62 NSCLC
NCI-H460 lung = system: NCI-H460 lung
HOP-92 NSCLC = system: HOP-92 NSCLC
NCI-H522 lung = system: NCI-H522 lung
A549/ATCC NSCLC = system: A549/ATCC NSCLC
786-0 renal = system: 786-0 renal
COLO 205 colon = system: COLO 205 colon

Structure (SMILES) | growth (NCI-H23 lung) | growth (NCI-H226 lung) | growth (NCI-H322M lung) | growth (HOP-62 NSCLC) | growth (NCI-H460 lung) | growth (HOP-92 NSCLC) | growth (NCI-H522 lung) | growth (A549/ATCC NSCLC) | growth (786-0 renal) | growth (COLO 205 colon)
O=C1Nc2ccccc2/C1=C/c1ccc(OCC(=O)c2ccccc2)cc1 | 101% | 89% | 98% | 99.7% | 102% | 97.1% | 104% | 99.5% | 107% | 117%
CC(C)=CCC[C@](C)(O)[C@H]1CC[C@]2(C)[C@@H]1CC[C@@H]1[C@@]3(C)CC[C@H](N)C(C)(C)[C@@H]3CC[C@]12C | 76.5% | 93.1% | 111% | 97.9% | 27.4% | 76.3% | 96.8% | 67.3% | 61.9% | -31.4% (active)
CCCCc1nc2c(N)nc3ccccc3c2n1Cc1ccc(OC)cc1 | 60.5% | 73.3% | 92.1% | 77.4% | 63.3% | -3.74% (active) | 68.5% | 65.8% | 65.4% | 48.4%
CCc1cccc2c3c(sc12)C(c1ccc(F)cc1)C(C#N)=C(/N=C/c1ccc(Cl)cc1)O3 (stereo not given) | 32.4% | 44.6% | 52.9% | 36.4% | 14.6% | 66.6% | -43.4% (active) | 31.1% | 34.2% | -33.6% (active)
Cc1ccsc1[C@H]1c2[nH]c3ccccc3c2C[C@H]2C(=O)N(CCCCCCC(=O)NO)CC(=O)N12 | 89.6% | 97.3% | 81.1% | 101% | 78.4% | 92.6% | 58.8% | 99.3% | 99.1% | 96.5%
NC(=O)c1c(NC(=O)c2ccc(C(F)(F)F)cc2)sc2c1CCC(=O)C2 | -6.8% (active) | -24% (active) | 92.1% | 13.5% | 19.1% | -25.3% (active) | -25.9% (active) | 12.1% | 24.5% | -64.7% (active)
O=C(/C=C/c1csc(Br)n1)NO | 38.4% | 82.9% | 33.1% | 35.5% | 25.7% | -2.53% (active) | 7.37% (active) | 23.5% | 52.3% | 11.6%
CN(C)CCCOc1ccc(C(=C(c2ccccc2)C2CCCC2)c2ccc(OCCCN(C)C)cc2)cc1 | -78.8% (active) | -67.5% (active) | -97% (active) | -72.6% (active) | -62.6% (active) | -76.3% (active) | -89.8% (active) | -79.2% (active) | -80.4% (active) | -76.2% (active)
Cc1nc(/N=C(N)/N=C(\N)c2cccc(Br)c2)sc1C | 59.7% | 73.1% | 86.2% | 50% | 30.1% | 88% | 45.7% | 56.8% | 75.2% | 55.6%
COc1ccc(/C=N/NC(=O)CSc2nc(-c3cnccn3)cc(-c3cccs3)c2C#N)cc1OC | 66.6% | 47% | 91.9% | 77.1% | 56.2% | 37.8% | 76.5% | 74.8% | 53.1% | 107%
Cc1ccc(OCc2occc2C(=O)N2CCOCC2)cc1 | 101% | 96.9% | 106% | -95.9% (active) | 107% | 103% | 100% | 109% | 98.7% | 117%
CN(C)S(=O)(=O)c1ccc(-c2nc(C(Cl)Cl)nc3cc(-c4ccccc4)nn23)cc1 | 85% | 96% | 99% | 70.7% | 89% | 79% | 89.6% | 82.6% | 90.6% | 69.5%
COC(=O)N1CCN(CCNCc2ccc(NC(=O)c3ccc(C)c(C#Cc4cnc5cccnn45)c3)cc2C(F)(F)F)CC1 | 36.2% | 31.1% | 75.3% | 24.9% | 22.2% | 12.2% | 30.2% | 27.9% | 38.2% | 2.48% (active)
